High-throughput results (PubChem BioAssay)
Sampled rows, rich in hits. Any-hit rate of the full collection: about 4.7%.
tim10-1 inh: growth inhibitors of tim10-1 mutant yeast, primary screen, luminescence, uHTS | S. cerevisiae tim10-1 ts strain growth, BacTiter-Glo, 24 h | inhibition, % at 20 µM | 330,000 compounds, 2.2% hits;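 active = inhibition of at least 40%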;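 note: mutant grown at 25 °C; 0% = DMSO wells with yeast and 100% = wells holding no yeast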
PfHsp90 yeast 2: growth inhibition of PfHsp90-expressing yeast, primary screen, antimalarial PfHsp90 inhibitor project, S. cerevisiae, BacTiter-Glo luminescence, single point, set 2; BacTiter-Glo ATP, 48 h; yeast lacking PDR1 and PDR3 efflux regulators; inhibition, % at 9.4 µM; 310,000 compounds, 0.32% hits; AID 504621, 2011;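 active = every replicate shows inhibition above about 80%, whatever the replicate mean, limit read from the data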;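 note: 0% = DMSO neutral controls and 100% = 20 µM radicicol positive controls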
TIM10 inh: growth inhibitors of isogenic TIM10 control yeast, primary screen, counter-screen for tim10-1 yeast inhibitor project, luminescence, uHTS; 330,000 compounds, 1.4% hits; inhibition, % at 10 µM; S. cerevisiae TIM10 strain growth, BacTiter-Glo luminescence, 24 h;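 active = inhibition of 40% or more at the single tested concentration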;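 note: wild-type TIM10 isogenic control strain grown at permissive 25 °C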
Calb FLC: C. albicans growth inhibition with fluconazole, primary screen, CaCi-2 strain, Alamar Blue fluorescence; C. albicans CaCi-2 (fluconazole-resistant clinical isolate) + fluconazole, 48 h; growth inhibition, % (concentration not given with the values); 300,000 compounds, 0.57% hits; AID 1979, 2009;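 active = growth inhibition above about 58% in most replicates, limit read from the data, passing the limit was not always enough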;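 note: all wells also contain fluconazole at 8 µg/ml as a sub-toxic cotreatment; 0% = median of DMSO wells and 100% = median of geldanamycin control wells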
tim23-1 inh: growth inhibitors of tim23-1 mutant yeast, primary screen, luminescence, uHTS. 330,000 compounds, 1.3% hits. inhibition, % at 20 µM. S. cerevisiae tim23-1 growth, BacTiter-Glo luminescence, 24 h;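 active = growth inhibition of the mutant yeast at or above 50%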;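 note: temperature-sensitive mutant grown at 25 °C; plate controls were DMSO-treated mutant yeast for no effect and medium wells lacking yeast for full effect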
SKKanGAS inh: S. pyogenes SKKanGAS growth inhibitors in kanamycin, primary screen, streptokinase expression inhibitor project, SKKanGAS strain, BacTiter-Glo luminescence. 6 h. inhibition, % at 7.5 µM. 300,000 compounds, 1.3% hits. AID 1662, 2009;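 active = mean replicate score, as percent of positive control median, at least 50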;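 note: strain carries kanamycin resistance gene driven by streptokinase promoter and grows in 40 µg/ml kanamycin; loss of luminescence reflects streptokinase promoter inhibition or plain growth inhibition; 0% = median of DMSO wells and 100% = positive control at its reference dose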
tim10-1 conf: growth inhibitors of tim10-1 mutant yeast, confirmation, single concentration, luminescence, S. cerevisiae | shares compounds with tim10-1 inh | S. cerevisiae tim10-1 ts strain growth, BacTiter-Glo, 24 h | inhibition, % at 20 µM | 7,400 compounds, 56% hits | AID 463213, 2010;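 active = inhibition of yeast growth at or above a set limit in either of two repeat tests at 20 µM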;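 note: tim10-1 mutant grown at permissive 25 °C to find synthetic lethal compounds; 0% = DMSO yeast wells and 100% = medium wells without yeast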
Starred values were filed as active, the others as inactive; nt = no result given; ! = repeats disagree.

SMILES	tim10-1 inh	PfHsp90 yeast 2	TIM10 inh	Calb FLC	tim23-1 inh	SKKanGAS inh	tim10-1 conf
Cc1nn(CCC#N)c2c1P(=S)(N1CCCC1)OC(c1ccc(F)cc1)=N2 (stereo not given)	43*	17	37	33	44	0	33*
O=[N+]([O-])c1ccc(Cl)c([N+](=O)[O-])c1	45*	-9	26	nt	44	nt	39*
C[C@H]1[C@@H](OS(=O)(=O)O)C[C@@H]2C[C@H]([C@@H](O)c3cc(=O)[nH]c(=O)[nH]3)NC3=NC[C@H]1N32	nt	2	nt	nt	nt	nt	nt
CCCC[C@@H](C)C[C@@H](C)C(=O)N(C)[C@@H](CC(C)C)C(=O)N[C@H](C(=O)N(C)[C@H](C(=O)N1C[C@@H](O)C[C@H]1C(=O)N1C(=O)C=C[C@@H]1C)C(C)C)C(C)OC(C)=O (stereo not given in full)	17	-4	6	nt	15	nt	nt
Fc1ccc2c(c1)nnn2C1CCN(Cc2nnnn2CCc2ccccc2)CC1	40*	nt	27	9	9	-4	25
CC(=O)NC1=C(N2CC2C)C(=O)C(NC(C)=O)=C(N2CC2C)C1=O (stereo not given)	nt	-5	nt	nt	nt	nt	nt
COCCNC(=O)CN1C(=O)C(C)N=C(c2ccccc2)c2cc(Cl)ccc21 (stereo not given)	41*	2	12	0	34	2	7
O=C1CC(N2CC=C(c3ccccc3)CC2)C(=O)N1c1ccc(F)cc1 (stereo not given)	43*	-88	29	-2	38	1	42*
O=C(NN=Cc1ccc(N(CCCl)CCCl)cc1)c1cccnc1	nt	-23	nt	nt	nt	nt	nt
Cc1cc(N2CCCC2)ccc1C=C(C#N)C#N	4	-20	1	-10	3	-3	nt
O=C1Nc2cc(C(=O)N3CCC4(CC3)OCCO4)ccc2NC1CSCc1cccc(F)c1 (stereo not given)	2	nt	13	3	8	3	nt
Cc1ccccc1-[n+]1c(-c2ccccc2)cc(-c2ccccc2)cc1-c1ccccc1	42*	6	-12	112*	-9	-2	28
COC(=O)C1CN(C#N)N(c2ccc(Cl)cc2)C12c1ccccc1-c1ccccc12 (stereo not given)	58*	96*	37	1	40	67*	42*
CCCCNC(=O)c1c(N)n(CCCOC)c2nc3ccccc3nc12	22	nt	27	10	42	17	nt
Nc1c(C(=O)NC2CCCC2)c2nc3ccccc3nc2n1CC1CCCO1 (stereo not given)	56*	-2	34	5	33	12	29
Cc1cc(/C=C2\C(=O)NC(=O)N(c3ccc(Cl)cc3)C2=O)c(C)n1-c1sc2c(c1C#N)CCCC2	41*	-3	15	9	31	20	14
O=C(c1ccc2c(c1)N(Cc1ccccc1)CCS2)N1CCC2(CC1)OCCO2	42*	14	7	4	44	4	21
CCOC(=O)C1(CCc2ccccc2)CCN(Cc2cccc3c2OCO3)CC1	40*	-6	-4	-35	14	8	14
Cc1oc2ccc(OC(=O)N(C)C)cc2c1C(=O)OC(C)C	42*	0	34	107*	36	-3	24
COC(=O)C1=C(c2ccc(Cl)c(C(F)(F)F)c2)C[C@@H]2CC[C@H]1N2C(=O)NC1CCCCC1	19	10	23	nt	33	nt	nt
CC(=O)OC1CCC2(C)C3CCC4(C)C(OC(C)=O)CCC4C3C(C)C2(O)C1 (stereo not given)	nt	-14	nt	nt	nt	nt	nt
O=C1NC(=O)C(=Cc2ccc(-c3ccc(F)cc3O)o2)C(=O)N1	6	nt	-11	5	-12	2	nt
C=CCN1C(=O)c2ccccc2Sc2ccc(C(=O)N3CCC4(CC3)OCCO4)cc21	20	nt	19	-16	12	7	nt
COc1ccc(NP(=O)(Oc2ccccc2OC)Oc2ccccc2OC)cc1	41*	-13	9	49	33	6	14
Oc1ccc(C2NCc3ccccc3-n3cccc32)cc1Cl (stereo not given)	44*!	-10	19	1	24	-1	34*
SMILES	tim10-1 inh	PfHsp90 yeast 2	TIM10 inh	Calb FLC	tim23-1 inh	SKKanGAS inh	tim10-1 conf
CC(C)CNC(=O)c1c(N)n(Cc2ccc3c(c2)OCO3)c2nc3ccccc3nc12	43*	19	27	-1	39	23	25
COc1ccc(C2=CC(c3ccc4c(c3)OCO4)c3c(c4ccccc4oc3=O)O2)cc1OC (stereo not given)	nt	-7	nt	nt	nt	nt	nt
CCOC(=O)C1(c2ccccc2)CCN(CCC(=O)Nc2cccc(Br)c2)CC1	-43	-3	-3	nt	-12	nt	nt
O=C(COc1ccc2ccccc2c1)N1CCN(Cc2c[nH]c3ccccc23)CC1	50*	20	31	-1	12	0	30
CN1CC(C(=O)c2cccc(C(F)(F)F)c2)C(c2ccc(Cl)cc2)C1 (stereo not given)	41*	-26	8	-17	18	8	28
CN(C(=O)Oc1cccc2cccnc12)c1ccccc1	28	-32	-6	11	10	1	nt
O=C(CN1CCOCC1)Nc1ccc(Br)cc1C(=O)c1ccccc1	40*	-18	35	6	34	-9	17
O=C1c2ccccc2C(=O)N1Cc1nc2ccccc2c(=O)n1-c1cccnc1	28	2	13	-8	14	-3	nt
COC(=O)C1=C(c2ccc(OCc3ccccc3)cc2)C[C@@H]2CC[C@H]1N2C(=O)NCc1ccc([N+](=O)[O-])cc1	12	-1	6	nt	20	nt	nt
O=C(COC(=O)Cc1ccccc1)Nc1ccc(SC(F)F)cc1	43*	6	5	nt	27	nt	15
C=CCCC1(CC(C)C)C(=O)NC(=S)NC1=O	nt	15	nt	nt	nt	nt	nt
CCN(CC)S(=O)(=O)c1cc(NC(=O)C(C)N2CC=C(c3ccccc3)CC2)ccc1C (stereo not given)	40*	23	12	-4	16	23	2
O=C1/C(=C/c2cc([N+](=O)[O-])ccc2Cl)N2CCC1CC2	48*	10	25	-24	49	4	35*
Cc1cccc(-c2nc3ccc(C(=O)N4CCC5(CC4)OCCO5)cc3nc2-c2cccc(C)c2)c1	40*	-17	13	13	36	15	4
CCN(CCCl)c1cc(CN(C)C)cc(NC(=O)c2ccc(C(=O)Nc3cc(CN(C)C)cc(N(CC)CCCl)c3)cc2)c1	nt	22	nt	nt	nt	nt	nt
Cc1c(CCN)ccc2c1[nH]c1ccccc12	41*	6	19	-2	26	16	15
NNCc1ccccc1	nt	-12	nt	nt	nt	nt	nt
